# Assay results as given in ChEMBL document CHEMBL4513216, “Probing the Open Global Health Chemical Diversity Library for Multistage-Active Starting Points for Next-Generation Antimalarials” (ACS Infect Dis, 2020).
# The campaign covered roughly 69,000 compounds. About 8,600 (12%) showed an effect of 50% or more. Shown is part of a subset that was picked to be rich in strong results.
# Test system: Plasmodium berghei
# Test: Screen against P. berghei liver stage (PbLuc), transformed with Luciferase, at 10uM
# Format: functional, HepG2
# Settings: tested at 10 uM
row,SMILES,INHIBITION
1,CC(C)Oc1cccc2c1c(NC(=O)CN(C)C)nn2CC(F)(F)F,7.77%
2,N#Cc1cccnc1N1CCCC(CO)(Cc2cccc(Cl)c2)C1 (centres undefined),-84%
3,CCOc1ncccc1NC(=O)c1ccc(C)s1,23.2%
4,Cc1ccc(N(C)[C@@H]2CC[C@@H]3CN(C(=O)Cc4cccs4)C[C@@H]32)nn1,-3.02%
5,COC(=O)[C@H](C)NC(=O)CSCc1nc2sc(C(C)C)cc2c(=O)[nH]1,28.7%
6,CCc1cc(C(=O)N2CCCn3nc(CCC(=O)O)cc3C2)cs1,22.8%
7,CCS(=O)(=O)N1CCn2cc(CN(C)Cc3ccco3)nc2C1,47.4%
8,CN1CCN(C(=O)c2ccc(=O)n(C)c2)Cc2ccccc21,40.3%
9,COc1ccccc1C(=O)N1Cc2cc(C)ccc2OCC1CN(C)C (centres undefined),60.3%
10,O=C(CN1C=Nc2ccccc2S1(=O)=O)NCC1CC1,29.2%
11,COc1ccc(Cl)cc1C(=O)N1CCCC(c2cc(C)[nH]n2)C1 (centres undefined),-2.53%
12,O=C(NCCOC1CCCCC1)c1ccc(-c2ccco2)[nH]c1=O,-14.6%
13,COc1ccc(-c2nnsc2C(=O)N2CCN(C(C)=O)CC2)cc1,2.49%
14,CCCn1nccc1NC(=O)c1ccc(Cl)c(N2CCNC2=O)c1,57%
15,CCn1nc(C)cc1C(=O)OCCNC(=O)c1ccccc1,-1.95%
16,O=C(c1cccnc1)N1CCOC(c2ccc(-c3cncnc3)cn2)C1 (centres undefined),31.6%
17,Cc1nc(CN2CCC(N(C)Cc3nnc(C4CC4)n3C)C2)cs1 (centres undefined),7.12%
18,CCc1nc(CN(C)C(=O)c2ccc(OCCCOC)nc2)cs1,82.5%
19,O=C(NCCn1ccnc1)N1CCCC1c1ccncc1 (centres undefined),31.9%
20,Cc1cccc(Nc2cccc(C3CCCN(Cc4ncc[nH]4)C3)n2)n1 (centres undefined),64.1%
21,CCc1nn(C)c(Cl)c1CN1C[C@@H](NC(=O)N(C)C)[C@H](C(C)C)C1,59.7%
22,C[S+]([O-])CCNC(=O)N1CCN(c2cc(F)ccc2F)CC1 (centres undefined),0.348%
23,C=C(C)CNC(C)c1ccc(S(C)(=O)=O)c(F)c1 (centres undefined),-13.1%
24,Cc1ccc(-n2ncc(C(=O)NC3CCCCC3)c2N)cc1,66.5%
25,CCn1c(C2CCNCC2)nn(Cc2ccc(C(=O)NC)o2)c1=O,52.1%
26,CN(Cc1ccccc1F)C(=O)c1cc(Cl)c[nH]1,15.4%
27,CN(C)S(=O)(=O)N1CCC2(CC1)CC(OCC1CC1)CO2 (centres undefined),28.2%

row,SMILES,INHIBITION
1,Cc1ccc(S(=O)(=O)NC[C@H]2OC[C@@H](NCc3ccccc3)[C@@H]2O)cc1,20.7%
2,CC(NCc1ccnc(OC2CCC2)c1)c1cnn(C)c1 (centres undefined),-4.92%
3,CCc1ccc(-c2cc(C(F)(F)F)nc(N3CCC(N)CC3)n2)cc1,91.4%
4,CCCc1noc(CCCC(=O)N2CCCC2c2cnn(C)c2)n1 (centres undefined),64.7%
5,COCCn1ccc(NCc2scnc2C)n1,17.7%
6,COc1ccc(CNC(=O)NCc2nc(C)c(C)s2)cn1,48.5%
7,CNC(=O)[C@@H]1CN(C(=O)CCOC)C[C@H]1c1ccnc(N2CCCC2)n1,-4.68%
8,Nc1nccnc1CC1CCCN(Cc2ccnc3ccccc23)C1 (centres undefined),78.7%
9,CCn1c(CN(C)Cc2cnc(C)s2)nc2cc(F)ccc21,-2.09%
10,Cc1ccc(-c2cc(C3=NC(=CN4CCN(C)CC4)NO3)[nH]n2)cc1,41.8%
11,Cc1cc2c(=O)n(CCSc3ncn[nH]3)cnc2s1,29.4%
12,COCCN1CCC(NCc2cccnc2)C1 (centres undefined),-27.3%
13,CCCC(=O)N1CCC(Nc2nc(O)cc(-c3ccsc3)n2)CC1,10.7%
14,Cc1cccc(C(C)NCC2CCS(=O)(=O)CC2)c1 (centres undefined),64.4%
15,CN1CCOC(CNC(=O)C2(c3ccccc3)CCC2)C1 (centres undefined),57.4%
16,COc1ccc(C(=O)NC2CC2)c(OC)c1,23.6%
17,CC(C)CC(=O)N1CCCC1c1nccnc1Nc1ncccn1 (centres undefined),32.3%
18,Cc1cc(N[C@H]2CN(CC(C)(C)N3CCOCC3)C[C@@H]2C2CC2)ncn1,35.8%
19,COc1cc(NCc2ccc(Cl)cc2)c(-c2nn[nH]n2)cc1OC,22.6%
20,CN1CCCC1c1cncc(C(=O)NCC2CC2)n1 (centres undefined),-80%
21,CC(=O)NCC(=O)N1CCc2nc(-c3ccccc3)nc(C)c2CC1,37.9%
22,CC(C)Cn1cc(NCc2cscn2)cn1,-24.5%
23,CSc1ccc(CCN2CCN([C@H]3CCCC[C@@H]3O)CC2)cc1,25.1%
24,CC(=O)N1CCCC1c1nnc2n1CCCCC2 (centres undefined),-2.37%
25,CC(=O)Nc1ncc(S(=O)(=O)Nc2ccc(F)cc2)s1,-6.32%
26,O=C(C[C@@H]1COC[C@H]2CN(Cc3ccc(F)cc3)C[C@@H]12)N1CCCCO1,-13.4%
27,Cc1cnn(CC2CCCCN2Cc2nnsc2Cl)c1 (centres undefined),-17.6%
